Assay outcomes as filed in PubChem.
M1 antag – antagonists of rat M1 muscarinic receptor; 3.4% of 64,000 active; CHO-M1 cells, Fluo-4 calcium, ACh EC80 antagonist mode; active compounds read low; AID 628, 2007; B-score at 10 µM;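 active = calcium fluorescence response, raw or row-and-column corrected B-score, differing from the plate sample mean either way at a set confidence level, mostly lower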
DAT uptake mod – changed hDAT dopamine uptake under cocaine IC80, either direction, primary screen, cocaine antagonist project, cell-based, LLC-PK1 hDAT, [14C]-dopamine uptake, MLSMR. Sodium-dependent dopamine transporter (Homo sapiens), Q01959. LLC-PK1 hDAT cells, [14C]-dopamine uptake with cocaine IC80; actives deviate in either direction. B-score at 10 µM. 1.3% of 110,000 active. AID 449768, 2010;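 active = Z score or B-score, a plate-position-corrected score, falls beyond the plate's 99.7% confidence bounds, in either direction; inactive = both scores lie inside the 99.7% bounds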;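 also: scored against the spread of the other compound wells on the same plate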
D1 mod – D1 CRE-luciferase signal change, two-sided – cell-based, HEK293 D1, dopamine EC30, D1 allosteric modulator project, primary screen. D(1A) dopamine receptor (Homo sapiens), P21728. dopamine EC30 potentiation; actives deviate in either direction. B-score at 10 µM. 5.9% of 58,000 active. AID 641, 2007;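 active = luminescence count or its row- and column-corrected plate score outside the 99.7% band of the plate's sample wells, on either side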
FXIa mix inh – FXIa protease inhibitors in compound pools, primary screen, biochemical, 10-compound mixtures | Coagulation factor XI (Homo sapiens), P03951 | purified FXIa, fluorogenic substrate, pooled mixtures | inhibition, % at 5 µM | 0.19% of 62,000 active | AID 680, 2007;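 also: each value is inhibition by a whole ten-compound pool holding the compound; 0% = enzyme with no mixture and 100% = wells lacking enzyme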
Target sequence (P03951 19-387 limits assumed): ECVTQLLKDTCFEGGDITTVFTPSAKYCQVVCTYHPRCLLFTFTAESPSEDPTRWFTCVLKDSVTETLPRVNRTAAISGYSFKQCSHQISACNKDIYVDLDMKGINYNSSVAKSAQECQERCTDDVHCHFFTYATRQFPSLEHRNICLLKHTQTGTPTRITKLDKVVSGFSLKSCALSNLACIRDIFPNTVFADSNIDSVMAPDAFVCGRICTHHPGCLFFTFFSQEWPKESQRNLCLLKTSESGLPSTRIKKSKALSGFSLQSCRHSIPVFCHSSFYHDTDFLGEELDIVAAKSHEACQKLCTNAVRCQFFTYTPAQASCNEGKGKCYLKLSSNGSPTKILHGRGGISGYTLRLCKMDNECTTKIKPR
Target sequence (P03951 388-625 limits assumed): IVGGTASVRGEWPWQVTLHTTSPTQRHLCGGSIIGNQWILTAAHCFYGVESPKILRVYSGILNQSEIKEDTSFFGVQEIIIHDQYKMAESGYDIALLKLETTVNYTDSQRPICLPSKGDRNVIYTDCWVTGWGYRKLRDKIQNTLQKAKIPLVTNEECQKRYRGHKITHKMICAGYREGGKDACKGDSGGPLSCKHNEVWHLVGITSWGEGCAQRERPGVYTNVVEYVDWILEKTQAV
M1 ag – M1 muscarinic receptor agonists, primary screen, CHO-M1 cells, Fluo-4 calcium, agonist mode; 3% of 64,000 active; B-score at 10 µM; Fluo-4 calcium fluorescence; active compounds read high;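 active = fluorescence rise, raw or as B-score row- and column-corrected plate score, outside the 99.7% band of its plate's samples, either direction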
FXIIa mix inh – human factor XIIa inhibitors, primary screen, biochemical, pooled compound mixtures, fluorogenic substrate. Coagulation factor XII (Homo sapiens), P00748. purified FXIIa. inhibition, % at 5 µM. 0.2% of 62,000 active;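 also: 0% = enzyme without compound and 100% = no enzyme blank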
M1 antag confirm – rat M1 muscarinic receptor antagonists, confirmation, CHO cells, Fluo-4 calcium, duplicate; shares compounds with M1 antag; ACh EC80 antagonism; active compounds read low; calcium response (max-min fluorescence) at 10 µM; 43% of 1,700 active;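 active = calcium response below the same-plate mean of wells given acetylcholine alone at its 80%-effect dose, minus 3 SD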;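 also: raw fluorescence intensity difference in arbitrary instrument units and not normalized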
mGluR4 antag – human mGluR4 response to M1 antagonist hits, M1 allosteric modulator project, cell-based, antagonist mode, secondary assay 1; shares compounds with M1 antag; CHO-mGluR4 calcium flux, Fluo-4 fluorescence, glutamate EC80; active compounds read low; fluorescence response (max-min) at 10 µM; 0.9% of 1,700 active; AID 678, 2007;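 active = fluorescence response below the plate's average for near-maximal glutamate wells, less 3 SD of those wells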;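 also: raw unnormalized fluorescence span taken in the window right after glutamate addition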
The depositor's hits bear a star; . = no result given. A selection: hits, their analogues and other compounds. The true share with any hit is near 7.4%. Rule as the data show it, unless noted: active = inhibition above about 20% (passing the limit was not always enough); inactive = the rest.

SMILES | M1 antag | DAT uptake mod | D1 mod | FXIa mix inh | M1 ag | FXIIa mix inh | M1 antag confirm | mGluR4 antag
Cn1c(CO)cnc1SCc1ccc([N+](=O)[O-])cc1 | . | -0.741 | . | . | . | . | . | .
COc1cccc(N2C(=O)C3C(C2=O)C2C=CC3C23CC3)c1 (configuration not stated) | -3.13* | -0.0491 | . | 10.3 | 0.116 | 11.8 | 655 | 190
O=C(c1ccc2nc(N3CCCCC3)sc2c1)N1CCN(Cc2ccc3c(c2)OCO3)CC1 | -0.948* | 1.11 | -1.01 | 5.5 | -2.13 | 2.1 | 366 | 219
Cc1cc(SCCOc2ccc(Br)cc2)nc(N)n1 | . | 0.408 | . | . | . | . | . | .
COc1ccc(N2CCN(Cc3nc(N)nc(Nc4ccccc4OC)n3)CC2)cc1 | . | 0.806 | -0.179 | -0.4 | . | 5.2 | . | .
O=C(CN1CCC(NC(=O)Nc2ccccc2-c2ccccc2)CC1)NCc1ccco1 | -4.03* | 0.956 | 0.123 | -1.2 | -1.35 | 6.7 | 215* | 197
COC(=O)C1=C(C)N=C2SCCC(=O)N2C1/C=C/c1ccccc1 (configuration not stated) | -4.46* | -0.144 | 0.246 | -0.2 | 0.59 | 6.4 | 253* | 222
CCN(CC)CCCn1c(=S)[nH]c2ccc(Cl)cc2c1=O | -1.43* | 1.32 | -2.13 | -4.5 | 0.0225 | -4.2 | 596 | 239
Cn1c(CCN2CCOCC2)nc2cc(NC(=O)COc3ccccc3)ccc21 | -3.68* | 0.192 | -0.751 | 9.1 | -0.196 | -5.2 | 581 | 174
COC(=O)C1C(=O)c2c([nH]c(C(=O)OCCOC(C)C)c2C)CC1C (configuration not stated) | -2.91* | 1.64 | -0.093 | 7.3 | 0.103 | 8.6 | 707 | 222
Cc1cccc(NC(=O)CSc2nnnn2C)n1 | . | -1.56 | . | . | . | . | . | .
CCCS(=O)(=O)N1CCCC(C(=O)N2CCN(c3ccccn3)CC2)C1 (configuration not stated) | -2.57* | -0.413 | 1.85 | -4.5 | 0.0381 | 1.9 | 525 | 191
Cc1ccc(C(=O)NNc2cc(N3CCCC3)nc(N3CCCC3)n2)cc1 | . | -0.0923 | . | . | . | . | . | .
CCCCOc1ccc(C(=O)OC2CC(C)N(C)CC2C)cc1 (configuration not stated) | -12.7* | 0.757 | . | -24.2 | -0.025 | -17.5 | 44* | 241
CC(C)(C)NC(=O)C(c1ccncc1)N(Cc1cccs1)C(=O)Cn1nnc(-c2cccs2)n1 (configuration not stated) | 0.44 | 0.644 | -0.407 | 5.2 | -0.62 | 5.5 | . | .
O=C(/C=C/c1cccs1)N1CCC2(CC1)Oc1ccc(F)cc1C(=O)C21CC(c2ccccc2)=NO1 (configuration not stated) | . | 0.443 | . | . | . | . | . | .
CCOc1ccc(S(=O)(=O)n2c(C)nc3ccccc32)cc1 | -2.57* | 0.461 | -1.62 | -35.8 | -0.0734 | -1.8 | 202* | 243
COc1ccc(N2CCN(C(=O)CNC(=O)Cn3c(C)cc4ccccc4c3=O)CC2)cc1 | -2.41* | 0.0036 | -0.305 | 2.9 | -0.856 | 4.9 | 642 | 245
CCOC(=O)Nc1ccc2c(c1)N(C(=O)CN1CCN(C)CC1)c1ccccc1S2 | -13.1* | 1.04 | 0.0143 | 0.7 | -0.699 | -2.7 | 46.3* | 226
CS(=O)(=O)N(CCc1ccccc1)CC(=O)Nc1ccc(OCc2ccccc2)cc1 | . | -0.745 | . | . | . | . | . | .
Cn1c(C(=O)N2CCCC(C(=O)NCCCc3ccccc3)C2)cc2sccc21 (configuration not stated) | -2.32 | 0.906 | 0.0409 | 11.8 | -0.42 | 1.6 | . | .
CCC1(C)Cc2ccccc2/C(=C/C(=O)N2CCCCC2)N1 (configuration not stated) | -2.75* | 0.245 | 0.0894 | 0.3 | -0.786 | 8.0 | 18* | 246
COC(=O)c1cn(CC(=O)NC2CCCCC2)c2ccccc12 | -2.01* | -0.0162 | 0.127 | 1.5 | 0.331 | 7.8 | 572 | 219
COc1ccccc1N1CCN(C(=O)c2sc3nc(-c4ccccc4)cn3c2C)CC1 | -3.5* | 1.36 | -1.09 | . | 0.654 | . | 639 | 190
COC(=O)c1ccc(C(=O)OC)c(NC(=O)COC(=O)C2CC2C)c1 (configuration not stated) | . | 0.771 | . | . | . | . | . | .
SMILES | M1 antag | DAT uptake mod | D1 mod | FXIa mix inh | M1 ag | FXIIa mix inh | M1 antag confirm | mGluR4 antag
Cc1ccc(S(=O)(=O)Cn2nnnc2C(C(C)C)N2CCSCC2)cc1 (configuration not stated) | -2.33* | 1.06 | 0.000254 | 3.3 | 0.742 | 3.5 | 646 | 240
COc1cccc(-c2nc(CS(=O)(=O)CC(=O)NCCCN3CCc4ccccc4C3)c(C)o2)c1 | -1.83* | 0.00805 | -0.125 | 4.6 | -1.99 | 8.8 | 419 | 202
O=C(NCCCn1ccnc1)C1c2ccccc2Oc2ccccc21 | -5.99* | -0.207 | -2.46* | 4.0 | 0.744 | 1.5 | 309* | 228
CCCc1cc(=O)[nH]c(SCC(=O)c2c(N)n(C)c(=O)n(C)c2=O)n1 | -0.189 | -0.0762 | -0.437 | -5.6 | 0.0831 | 2.2 | . | .
COc1cccc(-c2cnc(NCc3cc(Cl)ccc3O)n2C)c1 | -5.05* | 1.84 | -2.58 | 7.0 | -1.53 | 3.8 | 359* | 185
COCCNC(=O)C(c1cccs1)N(C(=O)Cn1nnc2ccccc21)c1ccc2c(c1)OCO2 (configuration not stated) | -1.06 | 0.0526 | -0.104 | -3.1 | -0.0128 | -13.8 | . | .
N#CCCN1CCN(S(=O)(=O)c2ccc(S(=O)(=O)N3CCOCC3)cc2)CC1 | 0.31 | -0.68 | -0.144 | 3.6 | -0.207 | -17.5 | . | .
CCOC(=O)c1c(CN(CC)CC)oc2cc(Br)c(O)cc12 | -2.01* | 4.06* | 2.46 | 4.8 | -0.428 | 6.4 | 679 | 217
NC(=O)CSc1nnc(-c2ccc(S(=O)(=O)N3CCOCC3)cc2)n1CC1CCCO1 (configuration not stated) | -1.97 | -1.33 | . | 0.2 | 0.444 | -8.7 | . | .
CCOc1ccc(NC(=O)CN(c2ccc(OC)cc2)S(C)(=O)=O)cc1 | -3.54* | -0.351 | -0.624 | 4.7 | -0.694 | -0.5 | 612 | 241
Nc1nc(CN2CCN(c3ccccc3F)CC2)nc(Nc2ccc3c(c2)OCCO3)n1 | . | 0.883 | . | . | . | . | . | .
COC(=O)CSc1nc(-c2ccc(F)cc2)cc(C(F)(F)F)n1 | . | 1.89 | . | . | . | . | . | .
S=c1[nH]nc(-c2ccc(Br)cc2)n1Cc1ccco1 | -10.2* | -0.719 | -1.21 | -1.6 | -0.0942 | -0.7 | 326* | 227
COc1cc2c(cc1OC)CN(Cc1ccc(OC)c(C)c1OC)CC2 | -3.39* | -1.19 | -0.335 | 3.1 | -1.75 | 3.4 | 406* | 274
